SMN2 splice enh: qHTS Assay for Enhancers of SMN2 Splice Variant Expression | AID 1458, 2008 | Potency, µM (top dose mostly 46.1 µM), hits mostly activators | 210,000 compounds, 2.8% hits | HEK293 SMN2-luciferase splicing reporter, luminescence, 30-36 h; also: nearly all actives have a fitted effect of over 55% in size
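HEK293 cells carry an SMN2 minigene-luciferase reporter in which exon 7 inclusion puts luciferase in frame. Cells were seeded at 2000 cells/well, attached for 10-12 hours, then exposed to compounds for 30-36 hours at 37C before ONE-Glo luminescence.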
Rab9 prom act: qHTS Assay for Rab9 Promoter Activators; Huh7 Rab9 promoter-luciferase reporter, luminescence, 24 h; Potency, µM (top dose mostly 9.22 µM), usual class: activators; 320,000 compounds, 2.8% hits; also: nearly all actives have a fitted effect of over 60% in size
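Quantitative HTS format; Huh7 Rab9-luciferase reporter cells (1500/well) receive compound 2 h post-plating, incubate 24 h at 37 °C, then get luciferase reagent for 10 min before luminescence reading.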
FLuc modulator: qHTS profiling assay for firefly luciferase inhibitor/activator using purifed enzyme and Km concentrations of substrates (counterscreen for miR-21 project); 360,000 compounds, 6.9% hits; purified FLuc, Km substrates, luminescence inhibition; Potency, µM (doses to about 57.5 µM), hits mostly inhibitors; Luciferin 4-monooxygenase (Photinus pyralis), P08659; also: nearly all actives have a fitted effect of over 55% in size
Target sequence (P08659 whole entry, looked up): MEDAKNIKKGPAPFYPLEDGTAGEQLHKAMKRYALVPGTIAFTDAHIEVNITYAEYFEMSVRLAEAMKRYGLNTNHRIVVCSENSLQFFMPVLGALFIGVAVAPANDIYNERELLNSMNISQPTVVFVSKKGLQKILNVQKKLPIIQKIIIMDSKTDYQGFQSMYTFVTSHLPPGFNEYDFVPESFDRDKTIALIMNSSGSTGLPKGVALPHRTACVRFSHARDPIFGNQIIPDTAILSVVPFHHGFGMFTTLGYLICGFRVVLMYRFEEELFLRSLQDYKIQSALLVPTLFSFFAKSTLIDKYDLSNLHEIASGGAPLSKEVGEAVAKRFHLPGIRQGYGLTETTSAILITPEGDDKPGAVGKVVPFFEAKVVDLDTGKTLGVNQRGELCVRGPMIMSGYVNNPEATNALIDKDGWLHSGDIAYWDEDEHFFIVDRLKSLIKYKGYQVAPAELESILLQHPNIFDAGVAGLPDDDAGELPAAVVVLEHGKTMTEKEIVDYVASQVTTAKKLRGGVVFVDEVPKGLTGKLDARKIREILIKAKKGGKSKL
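Biochemical qHTS of compounds, final roughly 60 µM downward over six points, against 10 nM purified firefly luciferase using Km concentrations of substrates (10 uM D-luciferin, 10 uM ATP) in Tris acetate pH 7.5 buffer; luminescence output.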
NPC1 promoter act: qHTS Assay for NPC1 Promoter Activators; Huh7 NPC1 promoter luciferase reporter, 24 h; Potency, µM (highest dose often 9.22 µM), actives largely listed as activators; 320,000 compounds, 2.4% hits; also: nearly all actives have a fitted effect of over 60% in size
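Compounds in DMSO were transferred onto Huh7 NPC1-luciferase reporter cells pre-incubated 2 h; after 24 h at 37 °C, Amplite reagent was dispensed and luminescence recorded 10 min later.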
ELG1 genotoxic: qHTS screen for small molecules that induce genotoxicity in human embryonic kidney (HEK293T) cells expressing luciferase-tagged ELG1 | 330,000 compounds, 1.3% hits | Potency, µM (top dose mostly 46 µM), hits mostly activators | HEK293T ELG1-luciferase reporter, luminescence, 16 h; also: nearly all actives have a fitted effect of over 60% in size
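Luminescence read-out: rising ELG1-luciferase signal, reflecting elevated ELG1 protein under genetic stress, flags genotoxic compounds. Cells were treated for 16 hr at 37 °C before ONE-Glo detection.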
A number is an active result; 0 = inactive; ? = inconclusive; - = no result given; [ ] = remark or other dose. An excerpt weighted towards active compounds, which were near 7.5% of everything screened. Calls follow the shape of the dose curve; as a rule, active = well fitted curve in the direction sought with a large enough effect; inconclusive = small, poorly fitted or top-dose-only effect, or another doubt; inactive = no such curve, though single readings can be large; an effect the other way counts as inactive or inconclusive.

SMILES	SMN2 splice enh	Rab9 prom act	FLuc modulator	NPC1 promoter act	ELG1 genotoxic
C/C(=N\Nc1cc(N2CCOCC2)nc(C)n1)c1cccc([N+](=O)[O-])c1	0	0	0	0	0
Cc1c(NC(=O)c2n[nH]c(=O)c3ccccc23)c(=O)n(-c2ccccc2)n1C	0	0	0	0	0
CCCC(=O)Nc1nc(-c2ccc(Cl)s2)cs1	0	?	?	?	0
COCCN(C(=O)c1ccco1)c1nnc(-c2ccc(F)cc2)s1	?	?	?	0	0
COCCOc1ccc(C(F)(F)F)cc1Nc1nc2ccccc2o1	0	0	15µM	0	?
Cc1ccccc1N1CC(c2nnc(NC(=O)c3ccco3)s2)CC1=O (stereo not given)	-	-	0	-	-
CC(C)OC(=O)CSc1nc(Cc2cccs2)nc2ccccc12	-	0	0	0	0
O=C(O)c1cc2c(s1)-c1ccccc1OC2	0	0	0	0	0
COc1cc(/C=N/NC(=O)CSc2ccccn2)ccc1OC(C)C	-	?	4.3µM	0	?
Cc1ccc(Cn2c(C)c(CNCC(C)c3ccccc3)c(C(=O)O)c2C)cc1 (stereo not given)	0	-	0	-	-
COc1cc2c(cc1OC)C1O[C@](CCCCN3C(=O)c4ccccc4C3=O)(C2)Oc2c1c(=O)oc1ccccc21	-	0[1.84 µM]	0[11.5 µM]	0[1.84 µM]	-
C/C(=N\NC(=O)c1ccco1)c1ccc(-c2ccccc2)cc1	-	3.5µM	2.4µM	3.2µM	9.2µM
CC(=O)N1CCC2(CC1)CN(c1ccncc1)C2	0	-	-	-	-
Cc1cc(C(C)(C)C)c(OCCCN2CCOCC2)c(C(C)(C)C)c1	0[9.22 µM]	-	-	-	-
CCn1cc(-c2cc(C(=O)O)c3ccccc3n2)cn1	0	0	2.69µM	0	0
CCn1nnnc1SCC(=O)Nc1ccc2c(c1)OCCO2	11µM	?	15µM	2.8µM	?
NS(=O)(=O)c1ccc(CCNC(=O)c2ccc(Br)s2)cc1	-	0	0	0	0
O=C(N[C@H]1CCCc2ccccc21)O[C@@H]1C(=O)c2cc(Br)ccc2O[C@H]1c1ccc2c(c1)OCO2	0	-	-	-	-
Clc1ccccc1Cn1nnc(-c2ccccc2)n1	?	?	21µM	0	?
CC(C)CC(=O)Nc1ccc2nn(-c3ccccc3)nc2c1	6.3µM	1.6µM	2.7µM	1.6µM	?
O=C(O)c1cccc(NC(=O)c2cccc(NC(=O)C3CCCO3)c2)c1 (stereo not given)	0	0	3µM	0	0
COc1ccc(-c2nc(CSCC(=O)NCc3ccco3)c(C)o2)cc1	0	0	17µM	0	0
Cc1cc(N=NC(=O)c2ccccc2O)c2ccccc2c1O	0	3.16µM	10.7µM	?	0
Cc1ccc(C2CCN(C(=O)Nc3ccc(C)c(C)c3)C2)cc1 (stereo not given)	-	-	12µM	-	-
COc1ccc(S(=O)(=O)Nc2nnc(Cc3ccc(OC)c(OC)c3)s2)cc1	0	0	?	0	0
SMILES	SMN2 splice enh	Rab9 prom act	FLuc modulator	NPC1 promoter act	ELG1 genotoxic
Cc1ccc(-n2nc3ccc(NC(=O)C(C)C)cc3n2)cc1	2.2µM	0.35µM	0.95µM	0.35µM	1.2µM
O=C(NN1CCOCC1)c1cc(-c2ccc(Br)s2)nc2ccccc12	0	0	0	0	0
O=C(c1cnn(-c2ccccc2)c1)c1cc(Br)ccc1O	-	0	0	0	0
CCC/C=N/NC(=O)c1cc(-c2ccccc2)nc2ccccc12	0	0	?	0	0
Cn1c2c(c(=O)c3ccccc31)C[C@@H](O)C(C)(C)O2	0	-	-	-	-
CNC(=O)[C@@H](Cc1ccccc1)N(C)C(=O)[C@@H](Cc1ccc2ccccc2c1)N(C)C(=O)/C=C/CC(C)(C)N	0	-	-	-	-
Cc1ccc(S(=O)(=O)N2CC=C(c3c(C)n(CC(=O)N4CCCC4)c4ccccc34)CC2)cc1C	0	-	0	-	-
Oc1ccc(O)c(Cc2nc3ccccc3s2)c1	0	0	?	0	0
CCc1ccc(NC(=O)c2cc(-c3ccco3)on2)cc1	0	0	2.4µM	0	0
CSc1nnc(-c2ccccc2)o1	0	0	0	0	0
Cc1nn(-c2ccccc2)c(C)c1/C=N/NC(=O)CSc1nnc(SCc2ccccc2Cl)s1	?	0	6.75µM	?	0
O=C(OCc1nc2ccccc2s1)C1CCN(S(=O)(=O)c2cccs2)CC1	0	0	13µM	0	11µM
COc1ccc(-c2cc(CCCC(=O)NCCc3ccc(OC)cc3OC)no2)cc1	0	0	?	0	0
